Source: PubChem (National Center for Advancing Translational Sciences (NCATS))
Rows were chosen to be rich in hits. Some 3.9% of all compounds tested hit in one or more screens of this group.
Eya2 phos inh – qHTS Assay for Inhibitors of the Phosphatase Activity of Eya2 | Protein phosphatase EYA2 (Homo sapiens), O00167 | recombinant Eya2, OMFP fluorescence dephosphorylation (OMFP is methylfluorescein phosphate) | Potency, µM (series often up to 76.9 µM), most hits filed as inhibitors | hit rate 0.006% among 330,000
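Eya2 (0.2 uM) preincubated 10 min at ambient with compound, then OMFP substrate added at 50 uM; 10 min reaction in 50 mM HEPES pH 7.5, 50 mM NaCl, 5 uM MgCl2, 0.05% BSA, 1 mM DTT. Fluorescence read at Ex 485/Em 525 nm.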
D1 ag – Allosteric Agonists of the Human D1 Dopamine Receptor: qHTS. D(1A) dopamine receptor (Homo sapiens), P21728. HEK293 T-REx D1 cells, calcium flux, agonist mode. activation, % at 2 µM. hit rate 1% among 360,000; in the data active means activation above about 30%
Target sequence (P21728 whole entry, looked up): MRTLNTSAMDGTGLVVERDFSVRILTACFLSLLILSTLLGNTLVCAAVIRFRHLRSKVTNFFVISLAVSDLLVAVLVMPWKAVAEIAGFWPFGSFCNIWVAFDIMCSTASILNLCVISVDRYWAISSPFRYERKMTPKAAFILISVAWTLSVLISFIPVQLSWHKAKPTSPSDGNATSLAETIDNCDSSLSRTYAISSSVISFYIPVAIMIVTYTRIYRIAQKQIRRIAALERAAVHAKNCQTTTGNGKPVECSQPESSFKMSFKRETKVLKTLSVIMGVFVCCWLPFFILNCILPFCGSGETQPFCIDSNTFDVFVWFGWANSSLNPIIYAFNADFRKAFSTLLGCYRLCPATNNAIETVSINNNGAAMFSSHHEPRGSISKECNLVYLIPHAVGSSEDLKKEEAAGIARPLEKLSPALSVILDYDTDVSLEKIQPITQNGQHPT
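Inducible HEK293 T-REx D1 cells, force-coupled to calcium signalling, were plated at 4000 cells/well with tetracycline and held overnight at 30 C. After no-wash calcium dye loading, compound-evoked calcium rise over 180 s flagged agonists.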
D1 PAM – Potentiators of Human D1 Dopamine Receptor: qHTS | hit rate 0.036% among 360,000 | D(1A) dopamine receptor (Homo sapiens), P21728 | potentiation, % at 10 µM | HEK293 TREx D1 cells, calcium flux, dopamine EC20 potentiation | AID 504651, 2011; in the data active means potentiation above about 30%
GALK inhibitor – qHTS Assay for Inhibitors of Human Galactokinase (GALK); Purified GALK, Kinase-Glo residual ATP luminescence; hit rate 0.007% among 270,000; AID 1868, 2009; P51570; Potency, µM (series often up to 57.5 µM), usual class: inhibitors
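Human GALK (5 nM) with 35 uM ATP and 100 uM galactose in 20 mM HEPES pH 8.0, 5 mM MgCl2, 60 mM NaCl, 1 mM DTT, 0.01% BSA. After 1 h at room temperature, leftover ATP was read by Kinase-Glo Plus luminescence.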
USP2a inh – qHTS Assay for Inhibitors of Ubiquitin-specific Protease USP2a Using CHOP2 as the Reporter | Potency, µM (top dose mostly 38.3 µM), actives largely listed as inhibitors | USP2 core, Ub-CHOP2 coupled fluorogenic reporter, 485/531 | hit rate 0.01% among 330,000 | Ubiquitin carboxyl-terminal hydrolase 2 (Homo sapiens), O75604
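Cell-free coupled assay: 10nM USP2 core preincubated 30min RT with compound in Tris-HCl pH 8.0/CaCl2/CHAPS buffer, then 25nM Ub-CHOP2 and 25nM reporter substrate; fluorescence (Ex 485/Em 531) read after 60min RT, normalized to NEM inhibition, concentration-response curves fitted.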
D1 antagonist – Antagonist of Human D 1 Dopamine Receptor: qHTS. D(1A) dopamine receptor (Homo sapiens), P21728. HEK293 TREx D1 cells, calcium flux, dopamine EC80; stronger effect = lower value. hit rate 3.2% among 360,000. activity change, negative = inhibition, % at 10 µM. AID 504652, 2011; in the data active means activity change below about -30%
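Tetracycline-induced HEK293 T-REx cells with force-coupled D1 receptor were loaded with a no-wash calcium dye. Compound was added after a 10 s baseline and read kinetically for 180 s; EC80 dopamine was then added and calcium flux followed another 180 s.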
Numbers stand for hits; . = inactive; ? = inconclusive; / = not tested or not shown; ! = a repeat was not active. Unless noted, the call rests on the fitted dose curve; in most records, active means well fitted inhibition curve with a large enough effect; inconclusive means small, poorly fitted or top-dose-only effect, or effect the other way; inactive means flat fitted curve, though single readings scatter.

SMILES | Eya2 phos inh | D1 ag | D1 PAM | GALK inhibitor | USP2a inh | D1 antagonist
Cc1ccc(-n2c(C)cc(C(=O)C(=O)Nc3ccccc3)c2C)c(C)c1 | / | . | . | / | / | .
C#CCOCCOCCOCCNc1nc(N2CCN(C(=O)CCCCCCCCCCNC(=O)[C@H](CCCCN)n3cc(CCCC(=O)O)nn3)CC2)nc(N2CCN(C(=O)CCCCCCCCCCNC(=O)[C@@H]([C@H](C)O)n3cc(C)nn3)CC2)n1 | . | 44 | . | / | . | .
COc1ccc(CCNC(=O)C2(C)CCC(=O)N2Cc2ccc3c(c2)OCO3)cc1OC (configuration not stated) | . | . | . | . | . | .
O=C(Nc1cccc(-n2cnnn2)c1)c1cc2ccccc2o1 | . | . | . | . | . | .
CCc1ccc(C(=O)c2cn(CC(=O)NCCc3ccccc3)c3nc(C)ccc3c2=O)cc1 | / | . | . | / | / | .
O=C(CNC(=O)C1COc2ccccc2O1)N/N=C\c1cccc(O)c1 (configuration not stated) | . | . | . | . | . | .
Nc1cc(S(=O)(=O)Nc2cc(Cl)ccc2Cl)ccc1N1CCCC1 | . | . | . | . | . | -33.3
COc1ccc(CCNC(=O)C(=O)NCC(c2cccnc2)N2CCN(c3ccccc3)CC2)cc1 (configuration not stated) | / | . | . | / | / | .
CCOc1ccc(CCNC(=O)c2ccc(CS(=O)(=O)c3ccccc3C)o2)cc1OCC | / | . | . | / | / | .
CC(C)CN(C(=O)COC(=O)c1cccnc1Cl)c1c(N)n(Cc2ccccc2)c(=O)[nH]c1=O | . | . | . | / | . | -34.9
O=Cc1cc([N+](=O)[O-])ccc1N1CCOCC1 | . | . | . | . | . | -39.0
COc1ccc(C(C)=O)cc1CSc1nnnn1-c1ccc(O)cc1 | . | . | . | . | . | -35
CCc1ccc(NCc2cc3cc4c(cc3n(CC(=O)Nc3ccc(OC)cc3)c2=O)OCO4)cc1 | / | . | . | / | / | .
N#Cc1c(F)cccc1N1CCN(Cc2ccc3c(c2)OCO3)CC1 | . | . | / | . | . | -37.1
O=c1oc2ccccc2cc1-c1cn2cc(Cc3ccc(F)cc3)sc2n1 | / | . | . | / | / | .
Cc1nn(C2CCS(=O)(=O)C2)c(Cl)c1/C=C/C(=O)OCC(=O)c1cc(C)n(-c2ccc(F)cc2)c1C (configuration not stated) | . | . | . | . | . | -30.9
OC[C@H]1O[C@H](n2cnc3c(N[C@H]4CCC[C@@H]4O)ncnc32)[C@H](O)[C@@H]1O | . | / | / | / | / | /
CCOc1ccc(-c2nnc(SCC(=O)Nc3cccc(Cl)c3C)o2)cc1 | / | . | . | / | / | -35.2
Cc1ccc2nc(N(Cc3cccnc3)C(=O)C3CCCCC3)sc2c1 | / | . | . | / | / | /
CCCCOc1ccc(NC2=NC3(CCCCC3)N=C(N)N2)cc1 | . | . | . | . | . | .
S=C1Nc2ccccc2Sc2ccc(Cl)cc21 | . | . | . | . | . | .
COc1cc(NC(=O)c2ccno2)cc(C(=O)Nc2cccc(C(F)(F)F)c2)c1 | . | . | . | . | . | .
OCCNc1nc(-c2ccccc2)nc2ccccc12 | ? | . | . | . | . | -34.5
Cc1ccc(S(=O)(=O)N2CCN(Cc3nnc(-c4c(-c5ccccc5)noc4C)o3)CC2)cc1 | . | . | / | / | . | -42
O=C(/C=C/c1cn(CC(O)CN2CCOCC2)c2ccccc12)c1cccs1 (configuration not stated) | . | . | . | . | . | -81
SMILES | Eya2 phos inh | D1 ag | D1 PAM | GALK inhibitor | USP2a inh | D1 antagonist
O=C(CN1C(=O)c2ccccc2S1(=O)=O)NC1CC2CCC1C2 (configuration not stated) | . | . | / | . | . | -72.5
Cc1ccc(C(=O)NC2(C(F)(F)F)C(=O)Nc3c2c(=O)[nH]c(=O)n3CCc2ccccc2)cc1 (configuration not stated) | / | . | . | / | / | -40
COc1cc(N2CCCC2)c(OC)cc1/C=C(/C#N)c1ccc(Br)cc1 | . | 38.9 | . | . | . | .
C=CCn1c(NCc2c[nH]c3ccccc23)nc2ccccc21 | . | . | . | . | . | -59
CCOC(=O)C1CCN(C(=O)Cn2nc(C)n3nc(-c4ccc(OC)cc4)cc3c2=O)CC1 | . | . | . | . | . | .
Cn1c(=O)oc2cc(S(=O)(=O)N3CCCC(C(=O)N4CCN(c5cccc(Cl)c5)CC4)C3)ccc21 (configuration not stated) | / | . | . | / | / | -31.7
Cc1nc2ncnn2c(C)c1CCC(=O)NC(C)c1ccc2c(c1)OCCO2 (configuration not stated) | . | / | / | . | . | /
CCCn1cc(S(=O)(=O)c2cccc(Cl)c2)c(=O)c2cc(F)c(N3CCN(CC)CC3)cc21 | / | . | . | / | / | .
Cc1[nH]c2ccccc2c1C(O)CN1CCN(c2cccc(C(F)(F)F)c2)CC1 (configuration not stated) | . | 31.2 | . | . | . | -59.3
O=Nc1c(O)n(Cc2cccc(C(F)(F)F)c2)c2ccccc12 | . | 68.9 | . | . | . | .
COC(=O)c1ccc(COc2ccccc2/C=N/NS(=O)(=O)c2ccccc2)cc1 | . | . | . | . | . | -51
O=C(NCCCN1CCCC1=O)c1ccc2c(c1)NC(=O)c1ccccc1S2 | . | . | / | . | . | -32
Cc1ccc(C)c(-c2csc(-c3c(N)c(C(=O)c4ccc5c(c4)OCO5)n4ccccc34)n2)c1 | / | . | . | / | / | .
COc1ccc(Nc2c(-c3ccc(C)o3)nc3cc(C)ccn23)cc1 | / | . | . | / | / | .
COc1ccc(C2=C/C(=C/c3cccnc3)C(=O)O2)cc1OC | . | 60 | . | . | . | .
Cc1ccc(C)c(NC(=O)c2cc(S(=O)(=O)N3CCCc4ccccc43)ccc2F)c1 | / | . | . | / | / | .
COc1ccc(Cl)cc1CNCCSc1nnnn1-c1ccccc1 | / | . | . | / | / | .
Cc1c(C(=O)N2CCCCC2)c(S(=O)(=O)N2CCN(c3ccc(Cl)cc3)CC2)c(C)n1C | . | . | . | . | . | -32
O=C1COc2cc(S(=O)(=O)NCc3ccco3)c(Cl)cc2N1 | . | . | . | / | . | .
Cn1nnnc1Sc1ncnc2scc(-c3cccs3)c12 | . | . | . | / | . | .
